Source: PubChem BioAssay
PI4K2A block: inhibitors of human PI4K2A; 0.13% of 420,000 active; purified PI4K2A, ADP-Glo luminescence, 1 h; hits give low values; AID 1346378; activity change, negative = inhibition, % at 76.9 µM; Q9BTU6; in the data active = activity change below about -50%;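 also: -100% = wells without enzyme as full effect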
Target sequence (Q9BTU6 whole entry, looked up): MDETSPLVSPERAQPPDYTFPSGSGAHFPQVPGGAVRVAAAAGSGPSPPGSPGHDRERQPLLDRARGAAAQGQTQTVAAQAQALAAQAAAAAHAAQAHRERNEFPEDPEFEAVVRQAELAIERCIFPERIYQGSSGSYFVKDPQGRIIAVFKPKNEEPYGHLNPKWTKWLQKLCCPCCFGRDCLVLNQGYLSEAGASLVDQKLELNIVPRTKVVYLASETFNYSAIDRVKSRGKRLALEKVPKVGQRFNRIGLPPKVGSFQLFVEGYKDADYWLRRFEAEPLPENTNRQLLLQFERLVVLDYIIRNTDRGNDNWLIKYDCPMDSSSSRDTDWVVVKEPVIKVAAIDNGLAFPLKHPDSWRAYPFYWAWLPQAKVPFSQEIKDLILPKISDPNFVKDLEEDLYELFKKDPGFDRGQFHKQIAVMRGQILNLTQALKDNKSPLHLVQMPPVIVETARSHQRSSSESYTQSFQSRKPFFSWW
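In this quantitative HTS, ADP production by PI4K2A was quantified luminescently after 1 h at ambient temperature; 100 microM adenosine served as plate-quality control.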
DRD3 agonist: D3 dopamine receptor (human) agonism. P35462. D3R DiscoveRx beta-arrestin cells, luminescence, 90 min. max activation, %. 0.58% of 410,000 active. AID 652048; in the data active = max activation above about 30%; also: 0% is about no effect
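Agonist-mode cell screen: cells plated at 1500/well and incubated overnight at 37 °C, then exposed to library compounds for 90 min at 37 °C. Detection reagent was added for 30–60 min at room temperature, and luminescence was read.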
DRD3 antagonist: blocks the human D3 dopamine receptor. D3R cells, DiscoveRx beta-arrestin luminescence, antagonist mode; hits give low values. max response, negative = inhibition, %. 2.5% of 360,000 active; in the data active = max response below about -50%; also: % is scaled to controls: 0 for no effect and ±100 for the full control effect
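Cells plated overnight at 1500 cells/well, then exposed to library compounds with dopamine controls for 90 minutes at 37 degrees C. DiscoveRx reagent added for 30–60 minutes at room temperature; luminescence read, quantitative HTS format.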
LDHA block: inhibitors of human lactate dehydrogenase A; P00338; purified LDHA, NADH/diaphorase-resazurin fluorescence; hits give low values; activity change, % (values are at about 110 or 230 µM); 0.15% of 480,000 active; in the data active = activity change below about -30%;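 also: plate controls were DMSO wells for no effect and wells without enzyme for full effect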
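Resorufin fluorescence (ex540/em590), read at 0 and 20 min after diaphorase/resazurin addition, reports the NADH left after a 5 min room-temperature reaction of 2 nM human LDH5 with 0.06 mM NADH and 0.2 mM pyruvate.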
PI5P4K alpha inh: PI5P4K alpha (human) kinase inhibition; P48426; PI5P4Kalpha enzyme, ADP-Glo luminescence, 60 min; hits give low values; max response, %; 1.2% of 330,000 active; AID 652105; active = max response of -50% or lower; also: value at the top dose of about 77 µM; % is scaled to controls: 0 for no effect and ±100 for the full control effect
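PI5P4Kalpha ADP-Glo assay; 5 microM ATP final; 60 min RT reaction; HEPES pH 7.4/EGTA/CHAPS, 5% DMSO; controls lacking substrate or enzyme; luminescent end-point.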
An asterisk follows results filed as active; ? = inconclusive; . = not tested or not shown. In the library only some 3.3% were active in any assay of this set; here they are far more common.

SMILES	PI4K2A block	DRD3 agonist	DRD3 antagonist	LDHA block	PI5P4K alpha inh
COc1cc(/C=C2/C(=O)NN(c3cccc(C)c3)C2=O)cc([N+](=O)[O-])c1O	-6	-2	-10	6	-62*
COc1cc(OC)c(Nc2nc3ccccc3nc2NS(=O)(=O)c2ccc(C)cc2)cc1Cl	.	.	.	-3	.
Cc1ccc(S(=O)(=O)n2nc(OC(=O)c3c(-c4ccccc4Cl)noc3C)cc2N)cc1	21	5	-58*	-7	?
COC(=O)c1ccc(C2CC(=O)Nc3c2cc(Br)c2ccccc32)cc1 (stereo not given)	.	.	.	-35*	.
O=C(Oc1ccc(Br)c2ccccc12)c1ccc(-c2ccccc2)cc1	.	.	.	1	.
CC(=O)Nc1ccc(S(=O)(=O)N2CCCC2C(=O)Nc2ccc3c(c2)OCCO3)cc1 (stereo not given)	-3	2	2	-9	0
CCOC(=O)C1CCCN(CC(=O)Nc2c(C(=O)OC)[nH]c3ccccc23)C1 (stereo not given)	0	-7	-14	-10	-4
O=C1C=CC(=O)c2c(O)c(N3CCN(CCO)CC3)c(Cl)c(O)c21	-57*	-25	-121*	43	?
CC(CN1CCCCC1)OC(=O)c1ccc(C(C)(C)C)cc1 (stereo not given)	.	.	.	8	.
O=C(c1ccc(Br)s1)N1CCN(C/C=C/c2ccccc2)CC1	-5	-50	-75*	-2	.
O=C(Nc1ccc(C(=O)N2CCCCC2)cc1)c1ccccc1	?	8	24	-7	-26
CC1(c2nnc(Cc3ccccc3)o2)CC(c2ccncc2)=NO1 (stereo not given)	3	-10	-12	1	-1
N#C/C(C(=O)CCl)=C(/c1ccc(F)cc1)N1CCOCC1	.	.	.	1	.
Cc1ccc(C(=O)O)cc1NC(=O)c1cccc(C(=O)Nc2cc(C(=O)O)ccc2C)c1	.	.	.	9	.
CC1CC(C)CN(CCOc2ccc(Cl)cc2Cl)C1 (stereo not given)	6	-2	-97*	-7	.
S=c1[nH]nc(-c2ccccc2)n1C1C=CCCC1 (stereo not given)	-3	-3	-55*	-4	6
O=C(c1nnsc1S(=O)c1ccc(Cl)cc1)N1CCOCC1 (stereo not given)	6	-13	-51*	-9	?
Cc1nc(SCC(=O)O)n[nH]1	0	1	7	-9	0
FC(F)(F)c1nc2nc(Cl)c(Cl)nc2n1CCCN1CCOCC1	-2	-19	-57*	-1	3
N#CC1=C(SCC(=O)c2ccc(Br)cc2)NC2=C(C(=O)CCC2)C1c1ccco1 (stereo not given)	-1	1	-59*	-5	-5
O=C(O)CSc1ncnc2scc(-c3ccccc3)c12	-2	3	0	-12	-76*
CCC(C)(C)C1CCc2[nH]nc(C(=O)NCc3ccc(Cl)cc3)c2C1 (stereo not given)	1	0	-75*	-3	10
COc1cc(CC2COC(c3ccc(O)c(OC)c3)C2COC(C)=O)ccc1O (stereo not given)	-12	-20	-17	1	-94*
COC(=O)C1CCN(CCCOc2ccc(CN3CCN(c4ccc([N+](=O)[O-])cc4)CC3)cc2)CC1	-3	32*	?	-7	7
COc1cccc2cc(-c3csc(Nc4ccc(O)cc4)n3)c(=O)oc12	.	.	.	-1	.
SMILES	PI4K2A block	DRD3 agonist	DRD3 antagonist	LDHA block	PI5P4K alpha inh
c1ccc(-c2ccc(CNC3CCCC3)o2)cc1	.	.	.	-17	.
Cc1ccccc1NC(=O)NCCCN1CCN(c2ccccc2)CC1	6	50*	?	0	3
COc1ccccc1/C=N/NC(=O)CC(=O)Nc1ccc(Cl)c(Cl)c1	-8	-2	-65*	-13	-2
CC1CN(CCOc2ccc(F)cc2)CC(C)O1 (stereo not given)	0	-21	-14	-12	7
CCOC(=O)c1cc(-c2ccc(S(=O)(=O)N3CCN(c4ccc(Cl)cc4)CC3)s2)on1	.	.	.	8	.
Cc1cccc(-n2nnnc2C2(Nc3ccccc3)CCCCC2)c1	.	.	.	-24	.
CC(C)(CNCc1ccccc1)NS(=O)(=O)c1ccc(Cl)cc1	1	-10	-57*	0	-2
Cn1cc(CN2CCCC(CO)(Cc3ccccc3)C2)c2ccccc21 (stereo not given)	3	-8	-50*	-8	20
O=C1C(=C(I)I)c2ccccc2-c2ccccc21	-58*	-35	-100*	40	5
CN(Cc1ccccc1)C1CCCN(C(=O)c2ccc(Cl)s2)C1 (stereo not given)	-2	-12	-82*	-6	6
CC(Oc1ccc(Cl)cc1Cl)C(=O)Nc1ccncc1 (stereo not given)	4	3	31	-2	-1
